Assay results taken from PubChem BioAssay AID602252 (Broad Institute, 2012).
The campaign covered roughly 300,000 compounds. About 2,700 (0.9%) were called active. The sample holds actives, similar compounds and a random draw of the others, so the mix is not that of the screen. Unmarked numbers belong to inactive results.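 The calls were made as follows: active = mean inhibition of at least 30% with at least half of replicates also reaching 30%; inconclusive = no clear call, values can overlap the other calls; inactive = the rest.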

The compounds below were run against Golgi-associated PDZ and coiled-coil motif-containing protein (Homo sapiens) (UniProt Q9HD26) (assay: untagged CAL PDZ binding inhibitors, primary screen, biochemical, fluorescence polarization, HTS (AID 602252;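 also: 0% = DMSO neutral control and 100% = excess unlabeled competitor peptide PRC23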)). Conditions: purified CAL PDZ, TMR-peptide fluorescence polarization, 1 h; at 24.9 µM; active compounds read high.

SMILES | inhibition
CCOC(=O)C1(c2ccccc2)CCN(CC(O)c2ccc(NC(C)=O)cc2)CC1 (stereo not given) | -0.121%
Cc1ccc(-n2c(O)c(C=NCC3CCCO3)c(=O)[nH]c2=O)c(C)c1 (stereo not given) | 62.7% (active)
COc1ccccc1-n1c(O)c(C=NC2CC2)c(=O)[nH]c1=O | -5.85%
Cc1ccnc(-n2c(C)cc(/C=C3\C(=O)NC(=S)N(C)C3=O)c2C)c1 | -1.9%
CCC(C)(O)C(=O)OC1C(=O)OC2CC3C(C)=CC(=O)C(O)C3(C)C3C4(O)OCC23C1C(C)C4O (stereo not given) | -3%
Cc1ccc(-n2c(C)cc(/C=C3\C(=O)NC(=O)N(C)C3=O)c2C)cc1C | 0.186%
CC=C(C)C(=O)OC1CCN2CC=C(COC(=O)C(O)(C(C)OC)C(C)(C)O)C12 (stereo not given) | -2.7%
Cc1cc(C=C2C(=O)NC(=O)NC2=O)c(C)n1-c1ccncc1 | 49.2% (active)
CC(=NCC1CCCO1)c1c(O)n(-c2ccccc2)c(=O)[nH]c1=O (stereo not given) | -0.888%
COC1C(O)C(C)OC(OC2CCC3(C=O)C(CCC4C3CCC3(C)C(C5=CC(=O)OC5)CCC43O)C2)C1O (stereo not given) | -0.006%
CCOC(=O)CC(SP1(=S)OCC2(CCCCO2)C(C2CCCCO2)O1)C(=O)OCC (stereo not given) | 0.015%
CC(=O)OC1C2(CC3N4C(=O)C5(CO)SSC4(CC31O)C(=O)N5C)OC(C)C(C)(C)C2=O (stereo not given) | 1.68%
CC12CCC(O)CC1CCC1C2CCC2(C)C(C(=O)CC(O)C(F)(F)F)CCC12 (stereo not given) | -6.37%
O=C(c1ccccc1)C(O)(CN1CCCCC1)c1ccccc1 (stereo not given) | -5.06%
CC1C(=O)OC2CCN3CC=C(COC(=O)C(C)(O)C1(C)O)C23 (stereo not given) | 56.3% (active)
